Laboratory results taken from PubChem BioAssay (NCATS).
Inconclusive results are not listed. Activity calls are given as the source filed them. Calls follow the shape of the dose curve; as a rule, active = well fitted curve in the direction sought with a large enough effect; inconclusive = small, poorly fitted or top-dose-only effect, or another doubt; inactive = no such curve, though single readings can be large; an effect the other way counts as inactive or inconclusive.

Experiments:
[1] = qHTS of pediatric cancer cell lines to identify multiple opportunities for drug repurposing: Primary screen for MG 63 (6-TG R) cells (AID 1347105); also: nearly all actives have a fitted effect of over 50% in size
Method in brief: (§1)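 Luminescence from CellTiter-Glo served as readout of metabolically active cells after 48 h compound exposure. Titrations: MIPE 11-point, from 0.78 nM; NPC 8-point, from 0.59 nM (final). Concentration-response curves came straight from the primary screen.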

[2] = qHTS of pediatric cancer cell lines to identify multiple opportunities for drug repurposing: Primary screen for control Hh wild type fibroblast cells (AID 1347106); also: nearly all actives have a fitted effect of over 55% in size;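 as to activity change, negative = cytotoxic: a drop in luminescence marks cytotoxicity and a rise apparent proliferation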
Method in brief: (§2)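 Viability after 48 h compound treatment at 37C, 500-1,000 cells/well, read as ATP luminescence with CellTiter-Glo. Primary screens used 11-point (MIPE, 0.78 nM-46 µM) or 8-point (NPC, 0.59 nM-46 µM) final concentrations; follow-up screens used 11-point dilutions.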

[3] = qHTS of pediatric cancer cell lines to identify multiple opportunities for drug repurposing: Primary screen for Rh41 cells (AID 1347108); also: nearly all actives have a fitted effect of over 70% in size
Method in brief: as §1

[4] = qHTS of pediatric cancer cell lines to identify multiple opportunities for drug repurposing: Confirmatory screen for NB1643 cells (AID 1347109); also: nearly all actives have a fitted effect of over 45% in size
Method in brief: as §2

[5] = qHTS of pediatric cancer cell lines to identify multiple opportunities for drug repurposing: Confirmatory screen for A673 cells (AID 1347110); also: nearly all actives have a fitted effect of over 65% in size
Method in brief: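 Concentration-response curves came straight from titrations: 11 points (0.78 nM to 46 µM) for MIPE and several concentrations (0.59 nM to 46 µM) for NPC in primary, 11 points in follow-up. Readout: ATP luminescence at 48 h.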

[6] = qHTS of pediatric cancer cell lines to identify multiple opportunities for drug repurposing: Confirmatory screen for SK-N-MC cells (AID 1347111);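 also: cells exposed to compound for 48 h before the readout; nearly all actives have a fitted effect of over 70% in size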
Method in brief: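 SK-N-MC cells at 500-1,000 cells/well in growth media were pre-incubated 5 h, then exposed to compounds at 11-point dilutions for 48 h at 37 degrees C, 5% CO2. Viability was read as CellTiter-Glo luminescence.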

[7] = qHTS of pediatric cancer cell lines to identify multiple opportunities for drug repurposing: Confirmatory screen for LAN-5 cells (AID 1347113); also: nearly all actives have a fitted effect of over 65% in size
Method in brief: as §2

[8] = qHTS of pediatric cancer cell lines to identify multiple opportunities for drug repurposing: Confirmatory screen for SJ-GBM2 cells (AID 1347116); also: nearly all actives have a fitted effect of over 60% in size
Method in brief: (§3)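 Viability measured as metabolically active cells via CellTiter-Glo luminescence following 48 hours of compound exposure, 11-point dilutions in confirmatory testing. 500-1,000 cells/well plated 5 hours before dosing; controls were DMSO and 2.3 µM bortezomib.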

[9] = qHTS of pediatric cancer cell lines to identify multiple opportunities for drug repurposing: Confirmatory screen for BT-37 cells (AID 1347117); conditions: BT-37 pediatric cancer cells, viability; activity change, negative = cytotoxic: at 45.9 µM (top of the series); also: nearly all actives have a fitted effect of over 55% in size
Method in brief: as §2

[10] = qHTS of pediatric cancer cell lines to identify multiple opportunities for drug repurposing: Confirmatory screen for TC32 cells (AID 1347118); also: nearly all actives have a fitted effect of over 65% in size
Method in brief: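 TC32 cells, 500-1,000/well in growth medium, compound-treated 48 h at 37 °C; viability from CellTiter-Glo luminescence. Primary screen: MIPE 11-point (0.78 nM–46 µM final), NPC 8-point (0.59 nM–46 µM final); confirmatory at 11-point dilutions.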

[11] = qHTS of pediatric cancer cell lines to identify multiple opportunities for drug repurposing: Confirmatory screen for MG 63 (6-TG R) cells (AID 1347119); also: nearly all actives have a fitted effect of over 55% in size
Method in brief: as §2

[12] = qHTS of pediatric cancer cell lines to identify multiple opportunities for drug repurposing: Confirmatory screen for U-2 OS cells (AID 1347122); also: nearly all actives have a fitted effect of over 65% in size
Method in brief: as §2

[13] = qHTS of pediatric cancer cell lines to identify multiple opportunities for drug repurposing: Confirmatory screen for Rh41 cells (AID 1347123); also: nearly all actives have a fitted effect of over 60% in size
Method in brief: as §2

[14] = qHTS of pediatric cancer cell lines to identify multiple opportunities for drug repurposing: Confirmatory screen for RD cells (AID 1347124)
Method in brief: as §2

[15] = qHTS of pediatric cancer cell lines to identify multiple opportunities for drug repurposing: Confirmatory screen for Rh18 cells (AID 1347125); also: nearly all actives have a fitted effect of over 55% in size
Method in brief: as §2

[16] = qHTS of pediatric cancer cell lines to identify multiple opportunities for drug repurposing: Primary screen for Rh30 cells (AID 1347107); also: nearly all actives have a fitted effect of over 75% in size
Method in brief: as §2

[17] = qHTS of pediatric cancer cell lines to identify multiple opportunities for drug repurposing: Confirmatory screen for DAOY cells (AID 1347114); also: nearly all actives have a fitted effect of over 65% in size
Method in brief: as §3

[18] = qHTS of pediatric cancer cell lines to identify multiple opportunities for drug repurposing: Confirmatory screen for NB-EBc1 cells (AID 1347115); also: nearly all actives have a fitted effect of over 45% in size
Method in brief: as §2

[19] = qHTS of pediatric cancer cell lines to identify multiple opportunities for drug repurposing: Confirmatory screen for control Hh wild type fibroblast cells (AID 1347121); also: nearly all actives have a fitted effect of over 70% in size
Method in brief: as §2

[20] = qHTS of pediatric cancer cell lines to identify multiple opportunities for drug repurposing: Confirmatory screen for BT-12 cells (AID 1347112); also: nearly all actives have a fitted effect of over 55% in size
Method in brief: as §2
Potency is read from the fitted curve at half-maximal effect.

Compound	Potency [1]	Potency [2]	Potency [3]	Potency [4]	Potency [5]	Potency [6]	Potency [7]	Potency [8]	Potency [9]	Potency [10]	Potency [11]	Potency [12]	Potency [13]	Potency [14]	Potency [15]	Potency [16]	Potency [17]	Potency [18]	Potency [19]	Potency [20]
CS(=O)(=O)N1CCc2c(-c3cnc(N)nc3)nc(N3CCOCC3)nc21	0.118 µM (active)	inactive	0.833 µM (active)	1.65 µM (active)	4.14 µM (active)	2.61 µM (active)	1.17 µM (active)	7.37 µM (active)	5.85 µM (active)	1.85 µM (active)	0.585 µM (active)	1.85 µM (active)	1.85 µM (active)	1.31 µM (active)	1.85 µM (active)	–	–	–	–	–
O=C(O)c1ccc(Nc2ncc3c(n2)-c2ccc(Cl)cc2C(c2c(F)cccc2F)=NC3)cc1	23.5 µM (active)	inactive	–	–	–	4.14 µM (active)	inactive	–	–	1.47 µM (active)	–	4.14 µM (active)	2.33 µM (active)	–	–	18.7 µM (active)	–	–	–	–
Cc1ccc(-n2[nH]c(C)c(N=Nc3cccc(-c4cccc(C(=O)O)c4)c3O)c2=O)cc1C	21.1 µM (active)	inactive	18.7 µM (active)	–	–	–	–	–	–	–	–	–	–	–	–	–	–	–	–	–
COc1ccc(C(C)=O)c(O)c1	inactive	inactive	–	–	–	inactive	inactive	–	inactive	–	inactive	inactive	inactive	inactive	inactive	inactive	inactive	inactive	inactive	–
CC(=O)[C@]1(O)Cc2c(O)c3c(c(O)c2[C@@H](O[C@H]2C[C@H](N)[C@@H](O)[C@H](C)O2)C1)C(=O)c1ccccc1C3=O	0.235 µM (active)	3.72 µM (active)	0.935 µM (active)	–	0.0827 µM (active)	0.522 µM (active)	0.329 µM (active)	0.369 µM (active)	0.329 µM (active)	0.293 µM (active)	–	1.31 µM (active)	0.329 µM (active)	0.737 µM (active)	6.57 µM (active)	4.69 µM (active)	2.08 µM (active)	0.465 µM (active)	–	–
c1cncc(CN2CCC(n3ncc4c(N5CCOCC5)nc(-c5ccc6[nH]ccc6c5)nc43)CC2)c1	14.8 µM (active)	–	3.32 µM (active)	–	–	–	–	–	–	–	–	–	–	–	–	14.8 µM (active)	–	–	–	–
COC1=C2C[C@@H](C)C[C@H](OC)[C@@H](O)[C@@H](C)C=C(C)[C@H](OC(N)=O)[C@@H](OC)C=CC=C(C)C(=O)NC(=CC1=O)C2=O	14.8 µM (active)	–	7.43 µM (active)	1.31 µM (active)	2.61 µM (active)	1.04 µM (active)	1.47 µM (active)	1.31 µM (active)	1.04 µM (active)	0.928 µM (active)	–	1.04 µM (active)	2.33 µM (active)	0.928 µM (active)	2.08 µM (active)	–	5.85 µM (active)	9.27 µM (active)	–	–
C=Cc1c(C)c2cc3nc(cc4[nH]c(cc5nc(cc1[nH]2)C(C)=C5CCC(=O)O)c(CCC(=O)OC)c4C)[C@@]1(C)C3=CC=C(C(=O)OC)[C@H]1C(=O)OC	1.18 µM (active)	–	0.0743 µM (active)	inactive	–	–	–	inactive	–	–	–	inactive	–	–	inactive	inactive	–	inactive	–	–
Cc1ccc2nc(NCCN)c3ncc(C)n3c2c1	18.7 µM (active)	–	18.7 µM (active)	–	–	–	–	–	–	–	–	–	–	–	–	–	–	–	–	–
C[C@@]12C(=O)OC(=O)[C@@]1(C)C1CCC2O1	1.87 µM (active)	–	3.72 µM (active)	3.29 µM (active)	9.27 µM (active)	6.57 µM (active)	–	6.57 µM (active)	2.08 µM (active)	3.69 µM (active)	1.47 µM (active)	1.85 µM (active)	1.85 µM (active)	4.14 µM (active)	2.93 µM (active)	–	2.61 µM (active)	–	–	8.27 µM (active)
C[C@@H](Oc1ccc2[nH]nc(C=Cc3cnn(CCO)c3)c2c1)c1c(Cl)cncc1Cl	18.7 µM (active)	–	14.8 µM (active)	0.657 µM (active)	–	2.61 µM (active)	0.827 µM (active)	18.5 µM (active)	18.5 µM (active)	2.33 µM (active)	0.737 µM (active)	2.08 µM (active)	0.104 µM (active)	5.22 µM (active)	3.69 µM (active)	–	18.5 µM (active)	13.1 µM (active)	13.1 µM (active)	23.3 µM (active)
C=CC(=O)N1CCc2ccc(-n3c(=O)ccc4cnc5ccc(-c6cnn(C)c6)cc5c43)cc21	2.96 µM (active)	–	3.72 µM (active)	2.93 µM (active)	–	5.22 µM (active)	2.93 µM (active)	9.27 µM (active)	4.65 µM (active)	5.22 µM (active)	–	5.22 µM (active)	8.27 µM (active)	10.4 µM (active)	inactive	–	9.27 µM (active)	–	–	–
